# Screens deposited in PubChem by National Center for Advancing Translational Sciences (NCATS).
# This is a sample that favours compounds with a hit; in the whole collection about 9.9% have one here.
# Tau FP inhib – qHTS for Inhibitors of Tau Fibril Formation, Fluorescence Polarization | Potency, µM (top dose mostly 57.7 µM), usual class: inhibitors | AID 1468, 2008 | 280,000 compounds, 0.39% hits | K18 P301L tau heparin fibrillization, Alexa594 FP, 6 h; also: nearly all actives have a fitted effect of over 55% in size
# Target sequence (P10636 561-689 P618L limits assumed): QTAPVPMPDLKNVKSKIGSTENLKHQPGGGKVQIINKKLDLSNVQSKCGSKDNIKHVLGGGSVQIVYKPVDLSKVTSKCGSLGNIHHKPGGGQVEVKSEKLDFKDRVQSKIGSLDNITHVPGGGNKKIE
#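 Compound effects on tau fibrillization are measured by Alexa 594 fluorescence polarization (ex 555, em 632 nm). K18 P301L tau is used at 15 uM with 0.24 uM labeled tracer, and 20 uM heparin induces aggregation over 6 hr at 37 C.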
# ALDH1A1 block – qHTS Assay for Inhibitors of Aldehyde Dehydrogenase 1 (ALDH1A1). Purified ALDH1A1, NADH fluorescence, propionaldehyde substrate. Potency, µM (doses to about 75.3 µM), usual class: inhibitors. 220,000 compounds, 7.3% hits. AID 1030, 2008; active = well fitted inhibition curve with a large enough effect, not every such curve was filed as active; inconclusive = small, poorly fitted or top-dose-only effect, or another doubt; inactive = no such curve, though single readings can be large or run the other way
# HPGD inh – qHTS Assay for Inhibitors of HPGD (15-Hydroxyprostaglandin Dehydrogenase); Potency, µM, most hits filed as inhibitors; purified HPGD, NADH fluorescence kinetic, PGE2 substrate; AID 894, 2007; 150,000 compounds, 4.3% hits; active = well fitted inhibition curve with a large enough effect, not every such curve was filed as active; inconclusive = small, poorly fitted or top-dose-only effect, or another doubt; inactive = no such curve, though single readings can be large or run the other way
# Target sequence (P15428 whole entry, looked up): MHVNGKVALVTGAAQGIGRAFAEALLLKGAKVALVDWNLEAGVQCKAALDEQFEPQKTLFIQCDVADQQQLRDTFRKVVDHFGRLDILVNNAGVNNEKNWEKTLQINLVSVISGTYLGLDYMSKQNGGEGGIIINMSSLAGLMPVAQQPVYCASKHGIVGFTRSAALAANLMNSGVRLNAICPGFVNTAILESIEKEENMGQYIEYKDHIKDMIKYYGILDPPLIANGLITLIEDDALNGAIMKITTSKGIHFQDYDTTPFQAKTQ
#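 20 nM HPGD preincubated 15 min at room temperature with compound in 50 mM Tris-HCl pH 8, 0.01% Tween 20. Started with 1 mM NAD+ and 30 uM prostaglandin E2; NADH fluorescence (360/450 nm) read 5 times over 30-s intervals, last minus first.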
# Tau fluor counter – Counterscreen qHTS for Inhibitors of Tau Fibril Formation, Fluorescence Polarization; tau K18 P301L Alexa594 fluorescence, heparin fibrillization; Potency, µM (doses to about 57.7 µM); 280,000 compounds, 0.93% hits; AID 1463, 2008; also: nearly all actives have a fitted effect of over 55% in size
#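 Human tau K18 P301L (15 uM unlabeled, 0.24 uM Alexa 594-labeled) in 100 mM sodium acetate pH 7 with 20 uM heparin, 6 hr at 37 C. ThT 30 uM added, 1 hr ambient; Alexa 594 FP and total fluorescence read at 555/632 nm.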
# JMJD2E inh – qHTS Assay for Inhibitors of Human Jumonji Domain Containing 2E (JMJD2E) | AID 2147, 2009 | JMJD2E catalytic domain, FDH-coupled NADH fluorescence (FDH is formaldehyde dehydrogenase) | 230,000 compounds, 1.6% hits | Potency, µM (series often up to 57.1 µM), usual class: inhibitors; active = well fitted inhibition curve with a large enough effect, not every such curve was filed as active; inconclusive = small, poorly fitted or top-dose-only effect, or another doubt; inactive = no such curve, though single readings can be large or run the other way; also: nearly all actives have a fitted effect of over 50% in size
# Tau ThT inhib – qHTS for Inhibitors of Tau Fibril Formation, Thioflavin T Binding; Microtubule-associated protein tau (Homo sapiens), P10636; 270,000 compounds, 2.1% hits; Potency, µM (titrated, usually from 57.4 µM), most hits filed as inhibitors; recombinant tau K18 P301L (four-repeat tau fragment), heparin-induced fibrillization, ThT fluorescence; AID 1460, 2008; also: nearly all actives have a fitted effect of over 55% in size
#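 In this qHTS, human K18 P301L tau is incubated with compound and heparin for 6 hr at 37 C, and Thioflavin T fluorescence then reports fibril load.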
# A number is an active result; . = inactive; ? = inconclusive; / = no result given; ! = a repeat was not active; [ ] = dose if it differs, or a comment. Unless noted, calls follow the shape of the dose curve; as a rule, active = well fitted curve in the direction sought with a large enough effect; inconclusive = small, poorly fitted or top-dose-only effect, or another doubt; inactive = no such curve, though single readings can be large; an effect the other way counts as inactive or inconclusive.
SMILES,Tau FP inhib,ALDH1A1 block,HPGD inh,Tau fluor counter,JMJD2E inh,Tau ThT inhib
Cc1ccc(C(=O)CSc2nc(C)cc(C)c2C(=O)Nc2cccc(C)c2)cc1,.,/,/,.,/,.
COc1ccccc1OCC(=O)Nc1ccc(O)cc1C(=O)O,.,?,.,.,?,.
O=C(Cc1c(F)cccc1Cl)Nc1ccncc1,.,.,.,.,.,.
COC(=O)Cn1c(=NC(=O)c2ccc([N+](=O)[O-])s2)sc2cc(Br)ccc21,.,8.9µM,.,.,.,?
Cc1ccccc1CCNC(=O)c1cc2cc(S(=O)(=O)N3CCCCC3)ccc2n1C,.,/,/,.,/,.
COc1ncc2nc(CCc3ccccc3)c(=O)n(Cc3cccs3)c2n1,/,.,.,/,/,/
Cn1cc(S(=O)(=O)N2CCCCCC2)cc1C(=O)N1CCN(c2ccccc2F)CC1,.,/,/,.,/,.
COc1cccc(C(=O)NCC(=O)OCC(=O)Nc2cc(OC)c([N+](=O)[O-])cc2C)c1,.,.,/,.,.,.
O=C(CN1CCN(S(=O)(=O)c2ccc(Br)cc2)CC1)Nc1ccc(F)cc1,.,32µM,.,.,.,.
Cc1nc(CSc2nc3[nH]ncc3c(=O)n2-c2ccccc2)cs1,.,12.6µM,.,.,.,.
Cc1c(O)ccoc1=O,.,.,/,.,?,.
CN(C(=O)CSCC(=O)O)C1CCCCC1,.,2µM,.,.,.,.
CCCC(=O)NCCCCNC(=O)CCC,.,.,.,.,.,.
CCOC(=O)c1c(NC(=O)COc2ccc(C)cc2C(C)(C)C)sc2c1CCC(C)C2 (stereo not given),.,/,/,.,/,.
O=C1CCCC(=O)C1CS(=O)(=O)c1ccccc1,28.2µM,12.6µM,/,.,.,17.8µM
O=c1cc(-c2ccccc2Cl)oc2cc(O)cc(O)c12,.,?,18µM,.,.,.
CN(C)CCC(=O)c1cccc(Br)c1,.,0.0398µM,/,.,?,.
Cc1[nH]c2ccccc2c1C(=O)CSc1nc2ccccc2c(=O)n1-c1ccccc1F,?,0.562µM,/,?,.,.
COc1ccc(C(=O)c2ccccc2)c(O)c1,.,32µM!,16µM!,.,.,.
N#Cc1cc2c(nc1Cl)CCCC2,.,.,.,.,.,.
CCn1c(NC(=O)c2ccc(C)cc2)c2ccccc2nc1=O,.,.,.,.,.,.
CCCc1ccc(-c2cc(NC(=O)CSc3nnc(N)s3)n(-c3ccccc3)n2)cc1,?,.,/,?,.,?
Cc1cc2oc(=O)cc(-c3ccccc3)c2c(C)c1-c1ccc(F)c(Cl)c1,.,.,.,.,/,.
O=C(C=C=Nc1ccccc1)C(=O)N=C=Cc1ccccc1,?,.,/,?,.,10µM
COc1ccc(N=Nc2cc(C)ccc2O)cc1,.,/,/,?,.,16µM
SMILES,Tau FP inhib,ALDH1A1 block,HPGD inh,Tau fluor counter,JMJD2E inh,Tau ThT inhib
Cc1nnc(SCc2nnc(-c3ccccc3Br)o2)n1-c1ccccc1,.,.,.,.,.,.
Cc1cc(O)ccc1N=Cc1c(C(F)(F)F)[nH][nH]c1=O,31.6µM,?,/,?,.,25.1µM
Cc1ccc(CNC(=O)CS(=O)Cc2nc(-c3cccs3)oc2C)cc1 (stereo not given),.,?,28.2µM,.,.,?
COc1cccc(/C=C/C(=O)c2ccc(C)c([N+](=O)[O-])c2)c1,.,7.08µM,.,.,.,.
COc1ccc(C(=O)N2CCN(c3ncnc4c(-c5ccccc5)nsc34)CC2)cc1,.,2.82µM,?,.,.,?
CCc1ccc(C(=O)/C=C/Nc2ccc(S(=O)(=O)Nc3onc(C)c3C)cc2)cc1,.,?,20µM,.,.,?
NC(=O)c1ccc(NC(=O)COC(=O)c2c3c(nc4ccccc24)/C(=C\c2cccs2)CCC3)cc1,4.47µM,?,?,?,?,.
COC(=O)c1cn(NC(=O)/C=C/c2cccc(OC)c2OC)c(=O)c2ccccc12,.,?,?,.,?,?
COc1cccc(NC(=O)CCc2c(C)nc3ncnn3c2C)c1,.,/,/,.,/,.
O=C(OCc1cc(=O)n2nc(-c3cccs3)sc2n1)c1ccc(Cl)cc1,.,/,/,.,/,?
O=C(COC(=O)c1ccc([N+](=O)[O-])s1)NC(c1ccccc1)c1ccccc1,.,22µM,.,?,.,.
Oc1ccc(/C=N/Nc2ncc(Br)cn2)c(O)c1,.,.,?,?,11µM,?
Cc1ccc(Cn2nnc3c(=O)n(CC(=O)NCc4ccc5c(c4)OCO5)cnc32)cc1,.,.,.,.,.,.
O=C(CN1C(=O)c2cccnc2Oc2ccc(Cl)cc21)NCCCN1CCCCC1,.,/,/,.,/,.
Cc1ccccc1NC(=O)Cn1nc(-c2ccc(F)cc2)c2cnc3ccccc3c21,.,/,/,.,/,.
COC(=O)[C@H]1C(OC)[C@@H](OC(=O)c2cc(OC)c(OC)c(OC)c2)C[C@@H]2CN3CCc4c([nH]c5cc(OC)ccc45)[C@H]3C[C@H]21 (stereo not given in full),?,?,?,?,?,10µM
Cc1nc(NCC2CCCO2)[nH]c(=O)c1CCC(C)C (stereo not given),.,.,.,.,.,.
O=C(/C=C/c1cccc(O)c1)c1ccc(N2CCOCC2)cc1,.,/,/,?,.,3.5µM
CCN1CCN(c2ccc(S(=O)(=O)N3CCCC3)cn2)CC1,.,.,/,.,?,.
O=C(Nc1ccccc1F)Nc1ccc([N+](=O)[O-])cc1Cl,.,.,/,?,.,.
CN1CCc2nc(SCc3ccc(C(C)(C)C)cc3)c(C#N)cc2C1,.,.,28µM,.,?,?
CCOC(=O)CN1C(=O)C(O)(C2CCc3ccccc3C2=O)c2ccccc21 (stereo not given),.,3.16µM,.,.,.,.
CCC(c1nnnn1CCc1ccccc1)N(Cc1ccco1)Cc1cc2cc(C)cc(C)c2[nH]c1=O (stereo not given),.,?,.,.,?,?
Cc1ccc(NC(=O)CN2C=NS(=O)(=O)c3ccccc32)c(C)c1,.,/,/,.,/,.
CCCOC(=O)c1ccc(O)c(OC)c1,.,.,/,.,?,.
COc1cccc(/C=N/Nc2nc3ccccc3n3cnnc23)c1,.,.,.,.,.,.
